CYP2C9 act: activators of human CYP2C9; recombinant CYP2C9, luciferin-H conversion, luminescence; hits give high values; factor 1 = untreated enzyme, 0 = blocked; 96,000 tested, 1.4% active; activation factor at 5 µM; AID 1024; P11712;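 active = activation factor of 2 or more for CYP2C9 at a 5 µM dose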;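 note: 0 = sulfaphenazole-blocked wells and 1 = vehicle-only wells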
Target sequence (P11712 whole entry, looked up): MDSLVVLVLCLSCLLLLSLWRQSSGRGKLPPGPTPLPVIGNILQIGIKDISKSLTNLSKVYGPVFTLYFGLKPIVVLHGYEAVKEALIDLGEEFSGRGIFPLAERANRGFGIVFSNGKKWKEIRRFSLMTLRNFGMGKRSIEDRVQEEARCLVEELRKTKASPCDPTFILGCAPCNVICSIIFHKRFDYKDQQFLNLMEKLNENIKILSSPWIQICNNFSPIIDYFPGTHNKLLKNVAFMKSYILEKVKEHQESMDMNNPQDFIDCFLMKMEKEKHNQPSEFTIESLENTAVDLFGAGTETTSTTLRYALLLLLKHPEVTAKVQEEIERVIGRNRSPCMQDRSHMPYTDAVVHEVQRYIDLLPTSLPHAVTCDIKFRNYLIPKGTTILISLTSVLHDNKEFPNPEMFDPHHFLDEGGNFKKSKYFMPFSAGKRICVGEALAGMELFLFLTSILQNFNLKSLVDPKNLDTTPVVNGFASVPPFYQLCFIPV
CYP2C19 inhib: blocks human cytochrome P450 2C19; P33261; CYP2C19 Supersomes, luciferin-H EGE luminescence, 30 min; inhibition, % at 5 µM; 96,000 tested, 21% active; AID 778;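 active = CYP2C19 inhibition above a set limit at 5 µM in the primary screen, cut at about 50% in these data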;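 note: plate controls were negative control wells for no effect and 2.5 mM tranylcypromine positive control for full effect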
PostGolgi ctrl: inhibits growth of the yeast control strain | efflux-deficient yeast background strain, growth absorbance A615, 16 h | inhibition, % at 10 µM | 98,000 tested, 5% active | AID 738
PostGolgi yeast: growth inhibition of a yeast mutant, post-Golgi transport screen | 98,000 tested, 0.9% active | AID 739 | post-Golgi transport phenotypic cell assay | inhibition, % at 10 µM;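 note: yeast cells grown in 1536-well plates; yeast grown about 18 h at 30C before absorbance read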
CYP2C19 activ: increases human CYP2C19 enzyme activity | 96,000 tested, under 10 active | P33261 | recombinant CYP2C19, luciferin-H EGE luminescence; hits give high values; 0 = fully inhibited enzyme, 1 = untreated enzyme | activation factor at 5 µM | AID 1025;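 active = activation factor of at least 2 at 5 µM in the primary screen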;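 note: 0 = wells with 2.5 mM tranylcypromine and 1 = vehicle-only wells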
CYP2C9 inhib: inhibitors of human CYP2C9 | P11712 | AID 777 | 96,000 tested, 20% active | inhibition, % at 5 µM | CYP2C9 Supersomes, luciferin-H conversion, luminescence;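 active = blocking of liver enzyme CYP2C9 beyond about 50% at 5 µM, limit read from the data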
The depositor's hits bear a star; . = not tested or not shown. An excerpt weighted towards active compounds, which were near 32% of everything screened. Cut-off read from the data, not from the text of the source, unless noted: active = inhibition above about 30%; inactive = the rest.

SMILES	CYP2C9 act	CYP2C19 inhib	PostGolgi ctrl	PostGolgi yeast	CYP2C19 activ	CYP2C9 inhib
O=C(NCCCn1ccnc1)c1ccc(Cl)c(S(=O)(=O)N2CCOCC2)c1	0	36	0	4	0.6	97*
C=CCNC(=O)c1ccccc1NC(=O)c1ccc(Cl)c(S(=O)(=O)Nc2cc(C)ccc2C)c1	1	6	18	-4	0.9	-2
COc1cccc(-c2nc(CS(=O)(=O)CC(=O)Nc3cc(C)ccc3C)c(C)o2)c1	0.8	-2	16	-4	1	16
COc1ccc(CCNS(=O)(=O)c2cccc(S(=O)(=O)N3CCCC3)c2)cc1OC	0.2	96*	1	5	0	84*
O=C(CN1CCN(S(=O)(=O)c2cc(Cl)ccc2Cl)CC1)Nc1ccc2c(c1)OCCO2	2.2*	54*	14	0	0.5	-123
COc1ccc(CCN(Cc2nc3ccccc3c(=O)[nH]2)C(=O)c2ccco2)cc1	0.4	44	11	-3	0.6	57*
O=S(=O)(Nc1ccc(N2CCOCC2)cc1)c1cccs1	0.5	90*	7	2	0.1	46
CCN(CC)CCN(C)Cc1ccc(Br)cc1	1	9	3	1	0.9	0
Cc1ccc(-c2nnn(CC(=O)N(CC3CCCO3)C(C(=O)NC(C)(C)C)c3ccc(F)cc3)n2)o1 (stereo not given)	.	.	1	-2	.	.
Fc1ccc(Cc2nnc(-c3cccs3)o2)cc1	.	.	-3	16	.	.
Cc1ccc(C(=O)Nc2ccccc2-c2ccccc2)o1	0.6	22	35*	6	0.8	38
CCOc1ncccc1C(=O)N(C)CC1COc2ccccc2O1 (stereo not given)	0.4	85*	8	5	0.1	63*
Fc1ccc(NC(=S)NN=C2CCCCCC2)cc1	0.9	10	2	7	0.9	8
CC(=O)C(Sc1nn(C)c(=S)s1)C(=O)Nc1ccccc1 (stereo not given)	0	20	2	11	0.8	96*
c1csc(CNc2nc3ccccc3n2CCN2CCOCC2)c1	0.5	43	0	-2	0.6	51*
COc1ccc(CNc2nc3ccccc3n2Cc2ccccc2)cc1OC	0.3	53*	7	1	0.5	66*
COc1cccc(OC)c1C(=O)Nc1ccc2c(c1)OCCO2	1	12	3	-2	0.9	-2
Cc1nn(Cc2ccc(F)cc2)c(C)c1NC(=O)c1cnn2cccnc12	1.1	41	30	0	0.6	-12
Cc1ccc(S(=O)(=O)N(C)c2ccc(NS(C)(=O)=O)cc2)cc1	2*	66*	7	7	0.3	-100
Cc1cccc(OCCCC(=O)Nc2ccc(S(=O)(=O)Nc3onc(C)c3C)cc2)c1	1	-6	18	4	1.1	5
Cc1ccc(S(=O)(=O)CC(=O)Nc2ccc(S(=O)(=O)Nc3onc(C)c3C)cc2)cc1	0.3	-6	-8	19	1.1	67*
CC(NC(=O)C1CC1)C(c1cccs1)N1CCN(c2ccccc2)CC1 (stereo not given)	.	.	15	7	.	.
Cc1cc(C)c(S(=O)(=O)N2CCN(c3nc4c(c(=O)n(C)c(=O)n4C)n3C)CC2)c(C)c1	0.8	9	.	.	0.9	22
O=C1CC(NC23CC4CC(CC(C4)C2)C3)C(=O)N1c1ccc2c(c1)OCO2 (stereo not given)	1	7	23	-4	0.9	2
Cc1nc2c(C(=O)NCCc3ccccc3)c[nH]n2c(=O)c1Cl	0.4	-3	-2	0	1	64*
O=[N+]([O-])c1ccc(NCCNS(=O)(=O)c2ccccc2)c(C(F)(F)F)c1	0.3	88*	13	-7	0.1	75*
CC(=O)c1cc(-c2ccc(F)cc2)n(CC(=O)NCc2cccs2)c1C	0.5	81*	2	-4	0.2	49
O=C(Oc1ccc(-c2nnco2)cc1)N1CCCCC1	0.7	77*	-3	8	0.2	30

Screens: PubChem BioAssay, several laboratories
